Sampled rows, rich in hits. Any-hit rate of the full collection: about 4.5%.
tim23-1 inh: tim23-1 yeast growth inhibition | S. cerevisiae tim23-1 growth, BacTiter-Glo luminescence, 24 h | inhibition, % at 20 µM | hit rate 1.3% among 330,000;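 active = growth inhibition of the mutant yeast at or above 50%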;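 also: temperature-sensitive mutant grown at 25 °C; plate controls were DMSO-treated mutant yeast for no effect and medium wells lacking yeast for full effect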
NALP3 yeast inh: inhibitors of NALP3 inflammasome in yeast; Yeast reconstituted NLRP3/ASC/caspase-1, beta-gal luminescence, 24 h; inhibition, % at 10 µM; hit rate 0.39% among 330,000;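 active = inhibition of 50% or more; inactive = inhibition below 50%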;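 also: plate controls were induced DMSO wells for no effect and uninduced yeast grown without galactose for full effect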
tim10-1 inh: tim10-1 yeast growth inhibition | S. cerevisiae tim10-1 ts strain growth, BacTiter-Glo, 24 h | inhibition, % at 20 µM | hit rate 2.2% among 330,000;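 active = inhibition of at least 40%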;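 also: mutant grown at 25 °C; 0% = DMSO wells with yeast and 100% = wells holding no yeast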
SKKanGAS inh: blocks kanamycin growth of S. pyogenes SKKanGAS strain; inhibition, % at 7.5 µM; BacTiter-Glo, 6 h; AID 1662; hit rate 1.3% among 300,000;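 active = mean replicate score, as percent of positive control median, at least 50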;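 also: strain carries kanamycin resistance gene driven by streptokinase promoter and grows in 40 µg/ml kanamycin; loss of luminescence reflects streptokinase promoter inhibition or plain growth inhibition; 0% = median of DMSO wells and 100% = positive control at its reference dose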
PfHsp90 yeast 2: growth inhibition of yeast expressing Plasmodium Hsp90; S. cerevisiae expressing PfHsp90, BacTiter-Glo ATP, 48 h; yeast lacking PDR1 and PDR3 efflux regulators; inhibition, % at 9.4 µM; hit rate 0.32% among 310,000; AID 504621;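 active = every replicate shows inhibition above about 80%, whatever the replicate mean, limit read from the data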;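 also: 0% = DMSO neutral controls and 100% = 20 µM radicicol positive controls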
TIM10 inh: growth inhibitors of TIM10 yeast strain. inhibition, % at 10 µM. hit rate 1.4% among 330,000. S. cerevisiae TIM10 strain growth, BacTiter-Glo luminescence, 24 h. AID 463195;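 active = inhibition of 40% or more at the single tested concentration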;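 also: wild-type TIM10 isogenic control strain grown at permissive 25 °C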
tim10 confirm: confirmation of TIM10 yeast growth inhibitors. shares compounds with TIM10 inh. inhibition, % at 10 µM. S. cerevisiae tim10 strain growth, BacTiter-Glo luminescence, 24 h. hit rate 63% among 4,600;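 active = inhibition of yeast growth at or above a set limit in either of two replicates at 10 µM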;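 also: this counterscreen used the strain with wild-type TIM10; 0% = yeast with DMSO and 100% = medium wells lacking yeast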
tim23-1 conf: tim23-1 yeast growth inhibition, confirmed | shares compounds with tim23-1 inh | S. cerevisiae tim23-1 growth, BacTiter-Glo luminescence, 24 h | inhibition, % at 20 µM | hit rate 83% among 4,400 | AID 463218;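 active = inhibition above about 39% in either of two replicate wells at 20 µM, limit read from the data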;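 also: temperature-sensitive tim23-1 mutant grown at 25 °C; 0% = DMSO wells with yeast and 100% = medium wells without yeast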
* marks the source's active call; other numbers are inactive results; · = not tested or not shown.

SMILES	tim23-1 inh	NALP3 yeast inh	tim10-1 inh	SKKanGAS inh	PfHsp90 yeast 2	TIM10 inh	tim10 confirm	tim23-1 conf
Cc1ccc(S(=O)(=O)N2CCOCC2)cc1NC(=O)c1cc2c(s1)CCC2	30	2	30	-4	-39	12	·	·
CCOc1ccc(C(=O)N/N=C/c2c(C)[nH]c(=O)[nH]c2=O)cc1	-9	-12	8	-6	·	-19	·	·
CC1(C)CCC[C@]2(C)C(CS(=O)c3ccccc3)=C(C=O)CC[C@@H]12 (some centres not stated)	67*	22	29	2	-12	49*	47*	55*
Cc1ccc2nc(SCC(=O)Nc3cccc(F)c3)nc(=O)n2c1	3	7	12	24	22	4	·	·
Cc1ccsc1/C=N/NC(=O)c1ccc2c(c1)OCCO2	56*	30	30	3	-17	49*	52*	72*
Cc1nc(C)c(-c2csc(Nc3ccccn3)n2)s1	54*	14	27	-6	-6	48*	47*	45*
Oc1cccc(Nc2nc(-c3ccccc3)nc3ccccc23)c1	82*	17	21	-6	-9	59*	56*	54*
COc1cc(C(c2c(C)[nH][nH]c2=O)c2c(C)[nH][nH]c2=O)ccc1OC(=O)c1cccc([N+](=O)[O-])c1	4	-15	5	·	7	17	·	·
Cc1ccc(O)c(N=NC2=C(O)CC(C)(C)CC2=O)c1	61*	33	10	1	-12	43*	27	52*
COc1ccc(NC(=O)C2CCCN(C(=O)c3ccc(Cl)cc3)C2)cc1Cl (configuration not stated)	24	20	1	·	14	2	·	·
O=C(Nc1ccccc1)c1ccccc1Oc1ccc(C(F)(F)F)cc1[N+](=O)[O-]	36	21	31	1	-10	31	·	·
C=C(C)C1CC=C(C)/C(=N/NC(=O)CNc2ccc(C)cc2C)C1 (configuration not stated)	·	·	·	-14	-3	·	·	·
Cc1[nH]c(-c2ccc(F)cc2)cc1C(=O)N1CCN(c2ccc(Cl)cc2)CC1	73*	21	36	54*	-53	49*	42*	54*
CC(=O)c1ccc(N2CCN(C(=S)Nc3cccc(Cl)c3)CC2)cc1	96*	3	9	1	-6	1	·	11
CCOc1ccc(-n2ccnc(SCC(=O)Nc3ccc(OC)cc3OC)c2=O)cc1	9	15	27	16	16	15	·	·
O=C(N/N=C/C(Br)=C\c1ccccc1)c1cccs1	71*	41	-15	39	·	44*	40*	69*
C/C(CCc1oc2c(Br)cc(Br)cc2c1-c1ccc(C)o1)=N\O	58*	-5	32	7	-20	36	·	29
CN(CCO)c1c2c(nc3cc(-c4cccc(F)c4)nn13)CCCC2	41	14	27	-3	15	26	·	·
O=C(NC(=S)NC1CCCCCC1)c1cncc(Br)c1	51*	22	34	3	1	44*	-1	42*
Cc1ccc2[nH]c(C(=O)N3CCN(c4cccc(Cl)c4)CC3)cc2c1	7	8	30	-3	-18	1	·	·
COc1ccc(CN=C2NN=C(c3ccc(Cl)cc3)CS2)cc1	65*	-11	14	-3	20	46*	31*	68*
Oc1c(Br)cc(Br)cc1/C=N/NC(=S)N[C@H]1CC2C=CC1C2 (some centres not stated)	57*	13	30	120*	-32	46*	48*	68*
N/C(Cc1ccc([N+](=O)[O-])cc1)=N\OC(=O)c1ccc(Br)cc1	83*	18	24	-5	25	92*	94*	32
Oc1ccc(-c2cc(-c3ccc(O)cc3)nc(-c3ccccc3)n2)cc1	61*	4	31	103*	11	67*	63*	61*
CCOC(=O)N1CCN(C(=O)c2ccc(Cl)c(S(=O)(=O)N3CCCC3)c2)CC1	5	8	-3	4	2	1	·	·
SMILES	tim23-1 inh	NALP3 yeast inh	tim10-1 inh	SKKanGAS inh	PfHsp90 yeast 2	TIM10 inh	tim10 confirm	tim23-1 conf
CC(=O)c1cccc(S(=O)(=O)Nc2c(C)nn(C)c2C)c1	9	3	-4	·	-4	6	·	·
Cc1ccc(/C=C2\SC(=S)N(CCC(=O)N3CCOCC3)C2=O)cc1	29	-10	25	-3	-20	12	·	·
Cc1ccc(N=Nc2ccc(O)cc2)c(Br)c1	66*	45	-32	7	116*	52*	71*	-2
CCc1ccc(NC(=O)C(C)OC(=O)Cc2cc(OC)c(OC)c(OC)c2)cc1 (configuration not stated)	32	7	19	·	15	9	·	·
CC(C)CN(CCCNC(=O)CN1C(=O)COc2ccc(S(=O)(=O)N3CCOCC3)cc21)CC(C)C	13	13	19	-6	-5	-11	·	·
O=C(c1cc(S(=O)(=O)N2CCCC2)c(Cl)cc1Cl)N1CCCC1	7	21	14	0	-1	16	·	·
O=C(NCC1(O)CCCCC1)C1CCC(=O)N(CCc2ccccc2)C1 (configuration not stated)	-6	0	3	-3	10	8	·	·
O=C(COc1ccccc1Cl)Nc1ccc(S(=O)(=O)Nc2ccccn2)cc1	0	1	2	13	-5	9	·	·
O=C(Nc1ccc2c(c1)OCCO2)c1cccs1	56*	37	15	7	7	45*	50*	65*
COc1ccc(OC)c(-n2c(=S)[nH]c3cc(C(=O)N(C)Cc4ccccc4)ccc3c2=O)c1	-3	17	6	7	·	-2	·	·
CCOC(=O)CSC1=NC(=O)/C(=C\c2ccc(Cl)cc2)S1	71*	38	38	-21	64	50*	58*	45*
CC(=O)Nc1c2c(nn1-c1cccc(Cl)c1)CS(=O)(=O)C2	0	-7	10	1	-13	-7	·	·
CCC(Oc1ccccc1F)C(=O)NCCCn1ccnc1 (configuration not stated)	8	4	5	-8	-6	-12	·	·
NCCCCCc1nnc(SCC(=O)c2ccc(Cl)cc2)o1	11	21	7	4	4	-16	·	·
CCN(CC)c1ccc(/C=N/NC(=O)c2ccco2)c(O)c1	75*	14	33	·	6	54*	61*	77*
CCc1oc2ccccc2c1C(=O)CCN1CCCCC1	52*	34	33	-1	3	57*	41*	-121
Cn1cc(C(=O)c2ccc(Cl)cc2Cl)cc1C(=O)N/N=C(\N)COc1ccc(Cl)cc1	14	3	20	25	-1	23	·	·
